ChEMBL document CHEMBL4513216, “Probing the Open Global Health Chemical Diversity Library for Multistage-Active Starting Points for Next-Generation Antimalarials” (ACS Infect Dis, 2020)
Among all 68,000 compounds or so, about 2,700 (4%) showed an effect of 50% or more. The entries come from a sample that favours strong results as a whole.

Each molecule was assayed on Plasmodium berghei (assay: Screen against P. berghei liver stage (PbLuc), transformed with Luciferase, at 2uM). Details: tested at 2 uM.
Format: functional, HepG2

Point of comparison: Cc1ccccc1CN(C)C(=O)CN1CCOC(Cn2cncn2)C1 (configuration not stated), INHIBITION 2.07%. Against it:
- COCC(=O)N1CC2(CCN(c3ccccc3)C2)C1 — lower, -31.82%
- CCc1nc(CC2CN(c3ncnc4nc(C)cc(C)c34)CCO2)no1 (configuration not stated) — higher, 5.1%
- CS(=O)(=O)N[C@@H]1CCO[C@]2(CCN(C(=O)c3cscn3)C2)C1 — higher, 23.1%
- Cc1nc(C(=O)N2CC[C@@]3(C[C@@H](NS(C)(=O)=O)CCO3)C2)cs1 — higher, 68.95%
- Cc1nc(C(=O)N2CC[C@@]3(C[C@H](NS(C)(=O)=O)CCO3)C2)cs1 — higher, 60.79%
- CS(=O)(=O)N[C@@H]1CCO[C@]2(CCN(C(=O)c3cnccn3)C2)C1 — higher, 9.14%
- CS(=O)(=O)N[C@H]1CCO[C@]2(CCN(C(=O)c3ccccn3)C2)C1 — higher, 36.75%
- Cc1cc(C(=O)N2CC[C@@]3(C[C@@H](NS(C)(=O)=O)CCO3)C2)no1 — higher, 19.51%
- COCCN1C(=O)CC(N2CCN(c3ccc(F)cc3)CC2)C1=O (configuration not stated) — higher, 39.9%
- NC(=O)CCSc1ccccc1NCc1ccc(Cl)s1 — higher, 22.75%
- Cc1nc(C(=O)N(C)[C@@H]2CCC[C@@H](Oc3ccccc3)[C@@H]2O)co1 — higher, 9.47%
- Cc1ocnc1C(=O)N(C)[C@@H]1CC[C@@H](Oc2ccccc2)[C@@H]1O — higher, 67.27%
- CN(C(=O)c1ccon1)[C@@H]1CCC[C@@H](Oc2ccccc2)[C@@H]1O — higher, 44.9%
- Cc1ccccc1C1(CNC(=O)CCN2C(=O)CCC2=O)CC1 — higher, 26.76%
- O=C(N1CCOCC1)[C@@]12CCO[C@@H]1CCN(CC1CCCC1)C2 — lower, -55.42%
- Cc1c(NC(=O)c2cnc[nH]2)cccc1C(=O)NC(C)(C)C — higher, 5.41%
- COc1ccc(CN(Cc2cc(C)no2)C2CC2)cc1 — lower, -16.88%
- c1cnc(N2CCC(c3csc(Nc4cnccn4)n3)CC2)nc1 — lower, -41.06%
- O=C1CC2(CCN(c3nncs3)C2)CN1c1ccc2c(c1)OCCO2 (configuration not stated) — higher, 58.16%
- O=C1CC2(CCN(c3nncs3)C2)CN1c1ccccc1 (configuration not stated) — lower, -5.44%
- O=C1CC2(CCN(c3nncs3)C2)CN1c1cccc(F)c1 (configuration not stated) — higher, 21.75%
- O=C(O)c1ccc(CC2CCN(Cc3ccc(-c4cc[nH]n4)o3)C2)cc1 (configuration not stated) — higher, 16.93%
- Cc1ncnc2c1CCN(CC(=O)N(C)C)CC2 — higher, 18.15%
- Cc1cc(C(F)(F)F)nc(CNC(=O)CCC2CCCN(C)C2)n1 (configuration not stated) — lower, -28.09%
- Cc1cc(C(F)(F)F)nc(CNC(=O)CCC2CCCCN2C)n1 (configuration not stated) — higher, 54.77%
- Cc1cc(C(F)(F)F)nc(CNC(=O)C2CCCCCN2C)n1 (configuration not stated) — higher, 20.77%
- OCC1CCCCN1Cc1cc(O)c2cccc(F)c2n1 (configuration not stated) — higher, 24.36%
- Cc1ccc2nc(CN3CCCC3c3cccnc3)cc(O)c2c1 (configuration not stated) — higher, 50.59%
- NCC1CCCCN1Cc1cc(O)c2cccc(F)c2n1 (configuration not stated) — lower, -20.95%
- Cc1ccc2nc(CN3CCN(C4CCCCC4)C(=O)C3)cc(O)c2c1 — lower, -17.17%
- Cc1ccc2nc(CN3CCN(C4CCCC4)C(=O)C3)cc(O)c2c1 — lower, -87.32%
- Oc1cc(CN2CCCCC2c2cccnc2)nc2c(F)cccc12 (configuration not stated) — higher, 57.75%
- CN(C)C(CNCc1nc(-c2ccsc2)no1)c1ccco1 (configuration not stated) — higher, 11.18%
- CN(C)C(CNCc1nc(-c2ccsc2)no1)c1cccs1 (configuration not stated) — higher, 58.14%
- CN(C)C(CNCc1nc(-c2ccsc2)no1)c1ccsc1 (configuration not stated) — higher, 6.82%
- c1ccc(CN2CCN(C3CCOC4(CCOCC4)C3)CC2)nc1 (configuration not stated) — lower, -14.69%
- CCNc1nc2cn(-c3ccc(C)c(C)c3)c(=O)c-2c[nH]1 — lower, -5.34%
- c1cncc(CN2Cc3nccn3CC(Cn3cccn3)C2)c1 (configuration not stated) — lower, -9.53%
- COc1cc(F)ccc1C(C(=O)O)N(C)Cc1ccon1 (configuration not stated) — higher, 12.55%
- COc1ccc(Cl)cc1C(C(=O)O)N(C)Cc1ccon1 (configuration not stated) — lower, -35.07%
- COc1cc(C)cc(C(C(=O)O)N(C)Cc2ccon2)c1OC (configuration not stated) — higher, 76.6%
- CN(C)CC(=O)N1CCN(c2cc(N3CCCC3CO)ncn2)CC1 (configuration not stated) — lower, -23.06%
- COC1[C@@H]2CC[C@H]1CN(c1nc(C)nc3sccc13)C2 (some centres not stated) — higher, 32.26%
- Cc1ccccc1CN(CCN(C)C)Cc1ccc(C(=O)O)cc1 — higher, 34.07%
- Cc1ccccc1CN(CCN(C)C)Cc1ccccc1C(=O)O — higher, 4.12%
- Cc1ccccc1CN(CCN(C)C)Cc1ccc(O)c(C(=O)O)c1 — higher, 56.76%
- Cc1cc(CN2CCc3nc(C(C)C)nc(O)c3CC2)c(C)s1 — higher, 23.7%
- Cc1ccnc(NC(=O)c2ccc(Br)o2)c1 — higher, 62.51%
- Cc1ccnc(NC(=O)c2ccc(C)o2)c1 — lower, -4.26%
- Cc1ccnc(NC(=O)c2ccc(Cl)o2)c1 — higher, 5.48%
- Cc1cccc(OCCNC(=O)CN2CCc3cncnc3C2)c1 — higher, 51.94%
- O=C(CN1CCc2cncnc2C1)NCCOc1ccccc1 — higher, 10.62%
- O=C(CN1CCc2cncnc2C1)NCCOc1cccc(Cl)c1 — higher, 29.54%
- Cn1cc(CN2CCCC(c3nc(O)cc(-c4cccs4)n3)C2)cn1 (configuration not stated) — higher, 32.24%
- Oc1cc(-c2nccs2)nc(C2CCN(Cc3cccs3)CC2)n1 — lower, -14.73%
- Oc1cc(-c2cccs2)nc(C2CCCN(CC3=CCCOC3)C2)n1 (configuration not stated) — higher, 51.88%
- Cc1csc(CNC(=O)NCC(O)c2ccc(F)cc2F)n1 (configuration not stated) — lower, -41.67%
- Cn1cccc1CN1CCC2(CC1)CN(c1ccccc1)C(=O)CO2 — higher, 40.64%
- CCN(CCC(F)(F)F)S(=O)(=O)c1cccc(F)c1C#N — lower, -46.3%
- Cc1cccc2cc(C(=O)N3CCSCC3)n(C)c12 — higher, 19.04%
- N#Cc1cc(F)ccc1NCc1ccc(Cn2cncn2)cc1 — higher, 53.99%
- N#Cc1cc(F)ccc1Cn1cncn1 — lower, -14.79%
- Fc1ccc(CNc2ccccc2Cn2cncn2)cc1 — higher, 32.93%
- Cc1cnn(CC2CCCN2Cc2nnc(C(C)C)o2)c1 (configuration not stated) — lower, -12.82%
- Cc1cc(=O)c2cc(F)ccc2n1CC(=O)O — lower, -30.92%
- O=S(=O)(c1cccs1)N1CC[C@H]2[C@H]1CCN2c1ncccn1 — higher, 56.76%
- Cc1cccc(S(=O)(=O)N2CC[C@H]3[C@H]2CCN3c2ncccn2)c1 — higher, 29.19%
- O=S(=O)(c1ccc(F)cc1)N1CC[C@H]2[C@H]1CCN2c1ncccn1 — higher, 31.96%
- CN1CC(=O)N(c2cccc(F)c2)CC12CCN(S(=O)(=O)C1CC1)C2 (configuration not stated) — lower, -12.36%
- COCCN1C(=O)[C@]2(CC[C@@H]3CN(C(=O)NC(C)C)C[C@@H]32)N=C1C — higher, 16.91%
- CN(C)[C@@H]1CCN(C(=O)Cc2cccs2)[C@H]1Cc1ccncc1 — lower, -23.59%
- Cc1cc(CN2CC[C@H]3[C@H]2CCN3S(C)(=O)=O)oc1C — lower, -12.98%
- CCN1C(=O)CCCC12CCCN(C(=O)c1ccoc1C)C2 (configuration not stated) — higher, 50.17%
- CCN1C(=O)CCCC12CCCN(C(=O)c1cc(C)oc1C)C2 (configuration not stated) — higher, 19.09%
- CCN1C(=O)CCCC12CCCN(C(=O)c1occc1C)C2 (configuration not stated) — higher, 46.87%
- Cc1nc(C)c(C(=O)Nc2cccc(CN3CCC(CO)CC3)c2)o1 — lower, -8.84%
- Cn1cc(CN2CCc3ncnc(N4CCOCC4)c3CC2)cn1 — lower, -15.83%
- Cc1nc(N2CCOCC2)nc2c1COCC21CCN(CC(C)C)C1 (configuration not stated) — higher, 53.55%
- CCN1CCC2(COCc3c(C)nc(N(C)C)nc32)C1 (configuration not stated) — higher, 25.31%
- Cc1nc(N(C)C)nc2c1COCC21CCN(CC2CC2)C1 (configuration not stated) — lower, -54.51%
- COCCN1CCC2(COCc3c(C)nc(N(C)C)nc32)C1 (configuration not stated) — higher, 54.62%
- Cc1nc(N2CCOCC2)nc2c1COCC21CCN(CC2CC2)C1 (configuration not stated) — lower, -27.12%
- CCN1CCC2(COCc3c(C)nc(N4CCOCC4)nc32)C1 (configuration not stated) — lower, -9.91%
- CCOC(C)c1nccn1Cc1noc(CC)n1 (configuration not stated) — lower, -12.93%
- COCCN1CC[C@H]2CN(c3cc(OC)ncn3)C[C@@H]2C1=O — lower, -25.53%
- O=C(c1ccccc1F)N1CCOC(c2nc(-c3ncccn3)no2)C1 (configuration not stated) — lower, -14.56%
- COc1cccc(-c2ccc3nc(C4CCN(C(C)=O)CC4)nn3c2)c1 — lower, -3.4%
- O=C1NC2(CCN(Cc3nccs3)CC2)CC1c1ccncc1 (configuration not stated) — higher, 53.54%
- O=C1NC2(CCN(Cc3cccs3)CC2)CC1c1ccncc1 (configuration not stated) — lower, -13.79%
- O=C1NC2(CCN(Cc3ccc(F)cc3)CC2)CC1c1ccncc1 (configuration not stated) — lower, -26.22%
- COc1ccc(CNC(=O)NCCc2csc(C)n2)cn1 — lower, -33.61%
- Cc1nnc(N2CCC(CS(N)(=O)=O)CC2)c(C#N)c1C — higher, 46.52%
- Cc1nnc(N2CCC(CN(C)C(C)C)CC2)c(C#N)c1C — higher, 2.1%
- Cc1nnc(N2CCCC(CS(N)(=O)=O)C2)c(C#N)c1C (configuration not stated) — higher, 57.79%
- CNc1nccnc1C1CCN(C(C)C)CC1 — lower, -5.95%
- CC(C)N1CCC(c2n[nH]cc2S(C)(=O)=O)CC1 — higher, 53.59%
- Cc1c[nH]nc1C1CCN(S(=O)(=O)N(C)C)CC1 — higher, 20.73%
- CC1CCN(CCNCc2cc(-c3ccccc3)cn3nnnc23)CC1 — higher, 26.56%
- CCc1c(C)nn2c(O)cc(C3CCN(C(=O)C4CC4)C3)nc12 (configuration not stated) — higher, 11.53%
- Cc1cccc(CN2CC3(CCN(Cc4ccoc4)CC3)OCC2=O)n1 — higher, 11.99%
- O=C1CC(c2ccncc2)C2(CCN(Cc3cccnc3)CC2)N1 (configuration not stated) — lower, -4.26%
- Cc1ccc(CN2CCC3(CC2)NC(=O)CC3c2ccccc2)s1 (configuration not stated) — higher, 57.85%
- Cc1nc(CN2CCC3(CC2)NC(=O)CC3c2ccccc2)cs1 (configuration not stated) — higher, 44.43%
- Cc1noc(C)c1CN1CCC2(CC1)NC(=O)CC2c1ccccc1 (configuration not stated) — higher, 20.01%
- O=C1CC(c2ccccc2)C2(CCN(Cc3ccncc3)CC2)N1 (configuration not stated) — higher, 54.07%
- O=C1CC(c2ccncc2)C2(CCN(Cc3ccc(F)cc3)CC2)N1 (configuration not stated) — higher, 6.03%
